The list is not random: actives were taken first. Their share in the collection is about 2.8%.
HIV Env fusion: inhibitors of HIV-1 Env-driven cell-cell fusion, primary screen, HeLa-JRFL effector, CEM21 target cells, luciferase; actives 1.1% (n = 360,000); inhibition, % at 12.3 µM;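 active = mean replicate inhibition score of at least 50 and every replicate individually at or above 50; inconclusive = only one of the two criteria met; inactive = mean below 50 and not all replicates reaching 50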;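 also: 0% = plate neutral controls and 100% = maraviroc near 300 nM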
EBV LMP1 NFkB: EBV LMP1-driven NF-kappaB luciferase reporter inhibitors, primary screen, cell-based, luminescence, single point | AID 504558, 2011 | LMP1-induced NF-kappaB luciferase reporter cells | inhibition, % at 12.5 µM | actives 0.69% (n = 350,000); in the data active = inhibition above about 41%; inconclusive = no clear call, values can overlap the other calls;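 also: 0% = neutral control wells and 100% = reference inhibitor control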
Shn3 inh set2: reduction of Shn3 3'UTR firefly luciferase signal, primary screen, Schnurri-3 inhibitor project, cell-based, Clone20 osteoblasts, set 2 | Clone20 osteoblast Shn3 3'UTR firefly luciferase, 24 h | inhibition, % at 12.5 µM | actives 0.52% (n = 360,000) | AID 588674, 2011;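 active = mean inhibition of at least 75% with every replicate also reaching 75%; inconclusive = mean inhibition at least 75% but some replicate below; inactive = mean inhibition below 75%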;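 also: 0% = median of neutral control wells and 100% = pilot-screen positive control compound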
Glyco luc inh: increase of ERlucT glycosylation luciferase signal, primary screen, N-linked glycosylation inhibitor project, D54 ERlucT cells, luminescence, set 2; D54 ERlucT glycosylation luciferase reporter, 24 h; percent of 100 nM tunicamycin response; reporter increase, % at 12.5 µM; actives 0.23% (n = 360,000); AID 588692, 2011;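 active = mean luciferase reporter signal, scaled so untreated is 0 and the glycosylation-blocking control 100, at or above a set limit in every replicate; inconclusive = mean reaches the limit but not every replicate does; inactive = mean below the limit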;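 also: luciferase carries N-glycosylation sites so blocking glycosylation raises the light; 0% = median of neutral control wells and 100% = median of 100 nM tunicamycin wells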
PAX8 reporter: inhibitors of PAX8-driven TPO luciferase reporter, primary screen, RMG-I cells, single concentration; actives 1.2% (n = 360,000); inhibition, % at 12.6 µM; AID 652154, 2013; SteadyGlo, 24 h;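 active = mean replicate inhibition at least 60% with every replicate also reaching 60%; inconclusive = only one of the two criteria is met; inactive = mean below 60% and not all replicates reaching 60%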;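 also: luciferase light reporting Pax8 driven TPO promoter activity; plate controls were median of neutral control wells for no effect and mitoxantrone controls for full effect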
NSD2 HMT inh: NSD2 histone methyltransferase inhibitors, primary screen, biochemical, AlphaScreen, single concentration, set 2; Histone-lysine N-methyltransferase NSD2 (Homo sapiens), O96028; NSD2 peptide methylation, 120 min; inhibition, % at 12.5 µM; actives 0.54% (n = 310,000); AID 743445, 2014; in the data active = inhibition above about 50%
Target sequence (O96028 whole entry, looked up): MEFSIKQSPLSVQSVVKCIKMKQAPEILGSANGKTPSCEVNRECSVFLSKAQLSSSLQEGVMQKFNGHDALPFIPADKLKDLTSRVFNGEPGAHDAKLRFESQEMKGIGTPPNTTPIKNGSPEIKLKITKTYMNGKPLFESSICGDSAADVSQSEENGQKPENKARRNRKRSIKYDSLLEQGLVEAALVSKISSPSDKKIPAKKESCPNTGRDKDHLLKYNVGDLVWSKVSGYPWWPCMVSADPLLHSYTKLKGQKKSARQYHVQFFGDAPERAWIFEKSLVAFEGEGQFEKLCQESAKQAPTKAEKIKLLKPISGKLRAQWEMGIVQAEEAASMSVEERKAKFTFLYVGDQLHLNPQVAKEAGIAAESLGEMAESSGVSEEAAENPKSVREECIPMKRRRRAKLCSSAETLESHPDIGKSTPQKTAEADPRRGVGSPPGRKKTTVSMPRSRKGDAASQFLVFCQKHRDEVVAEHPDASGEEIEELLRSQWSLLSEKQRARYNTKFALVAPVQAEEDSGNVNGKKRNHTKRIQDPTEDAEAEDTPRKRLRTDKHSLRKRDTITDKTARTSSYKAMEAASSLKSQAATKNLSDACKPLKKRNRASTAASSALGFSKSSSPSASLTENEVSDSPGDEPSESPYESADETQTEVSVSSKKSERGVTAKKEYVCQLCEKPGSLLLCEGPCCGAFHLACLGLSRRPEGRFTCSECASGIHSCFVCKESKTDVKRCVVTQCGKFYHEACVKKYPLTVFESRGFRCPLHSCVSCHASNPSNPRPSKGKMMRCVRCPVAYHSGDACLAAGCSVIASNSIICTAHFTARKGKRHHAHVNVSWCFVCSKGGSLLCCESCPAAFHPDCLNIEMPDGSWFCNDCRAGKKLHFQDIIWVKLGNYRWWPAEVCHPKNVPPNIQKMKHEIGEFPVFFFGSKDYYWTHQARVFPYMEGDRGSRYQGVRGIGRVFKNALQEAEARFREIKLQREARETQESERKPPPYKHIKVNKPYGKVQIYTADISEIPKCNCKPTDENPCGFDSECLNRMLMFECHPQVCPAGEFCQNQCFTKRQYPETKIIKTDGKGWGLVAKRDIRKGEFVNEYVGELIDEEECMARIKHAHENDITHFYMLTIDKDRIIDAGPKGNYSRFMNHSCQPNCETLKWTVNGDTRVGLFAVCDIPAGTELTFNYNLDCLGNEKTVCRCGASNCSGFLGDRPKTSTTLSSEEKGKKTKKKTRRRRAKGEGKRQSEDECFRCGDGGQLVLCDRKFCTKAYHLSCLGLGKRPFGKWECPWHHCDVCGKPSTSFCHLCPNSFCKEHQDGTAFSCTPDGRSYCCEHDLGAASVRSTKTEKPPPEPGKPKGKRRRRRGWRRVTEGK
AlphaScreen art: AlphaScreen signal interference with preloaded methylated product, dose response, artefact control for NSD2 inhibitor project, biochemical, cherry-picked samples | AlphaScreen artifact counterscreen, preloaded methylated H4 peptide | AC35, µM (titrated, usually from 10 µM), inactives show at the highest dose activity change, negative = signal loss | actives 9.4% (n = 1,500) | shares compounds with NSD2 HMT inh; call rule not given here
* = called active by the depositor; u = inconclusive; x = no result given; [ ] = another dose, or the depositor's remark.

SMILES	HIV Env fusion	EBV LMP1 NFkB	Shn3 inh set2	Glyco luc inh	PAX8 reporter	NSD2 HMT inh	AlphaScreen art
CCc1ccccc1NC(=O)CSc1nc2n[nH]c(C)c2c(=N)n1-c1cccc(OC)c1	x	-4.7	58.3	8.9	x	57.5*	-4.3%
COc1ccc(/C=C2\N=C(C(C)(C)C)OC2=O)c(OC)c1	-21.3	9.8	-13.5	2.2	-10.9	91.0*	-0.8%
CC(C)(C)c1cc(C(=O)N/N=C/c2ccncc2)n[nH]1	x	7.0	6.3	1.6	x	54.9*	1.1%
COc1ccc(S(=O)(=O)N(C)C[C@H]2Oc3ncc(/C=C/c4ccccc4)cc3C(=O)N([C@@H](C)CO)C[C@H]2C)cc1	-6.9[16.7 µM]	x	x	x	-16.4	x	x
CC1Oc2ccc(C#N)cc2N(Cc2cccc(F)c2)C1=O (stereo not drawn)	17.6	x	-16.1	-0.2	-20.3	55.1*	-0.7%
C[C@H](CO)N1C[C@H](C)[C@H](CN(C)CC2CCCCC2)Oc2ccc(NS(=O)(=O)c3ccc(F)cc3)cc2CC1=O	-17.7	-5.5	-9.2	-10.3	0.6	x	x
O=C(Nc1ccccc1)OCCCCOC(=O)Nc1ccccc1	1.2	4.6	-4.9	0.7	x	54.6*	-2.2%
C[C@@H]1CCCCO[C@@H](CN(C)S(=O)(=O)c2ccc(Cl)cc2)[C@H](C)CN([C@@H](C)CO)C(=O)c2cc(NC(=O)Nc3ccc(C(F)(F)F)cc3)ccc2O1	23.3[16.7 µM]	x	x	x	21.6	x	x
COc1cc(-c2nnc(SCc3cc(=O)oc4cc(O)c(O)cc34)o2)cc(OC)c1OC	-7.3	7.3	-17.6	-1.2	x	82.7*	0.993µM*
CO[C@H]1CN(C)C(=O)c2ccc(NC(=O)Nc3c(C)noc3C)cc2OC[C@@H](C)N(CC2CC2)C[C@H]1C	-11.9[16.7 µM]	x	x	x	-14.2	x	x
COC(=O)C(C)(C)NC(=O)c1cccs1	35.8	-0.6	4.9	-1.7	x	124.3*	0.8%
CN1/C(=C\C=C2/SC(=S)NC2=O)C(C)(C)c2ccccc21	31.7	13.7	84.4	-0.4	u	x	x
CNCc1ccccc1Sc1cccc(O)c1	9.7	-2.3	0.2	-2.3	0.8	73.7*	-3.7%
COc1ccc(C(=O)Nn2c(SCC(=O)c3ccc(Cl)cc3)nc3ccccc3c2=O)cc1	-22.8	48.1*	15.3	-17.2	31.6	116.4*	-4.1%
Cc1cc(C)cc(Nc2nc3c([nH]2)c(=O)n(C)c(=O)n3C)c1	27.1	-2.3	-26.5	-1.5	-2.1	4.2	x
C[C@@H](NC(=O)[C@@H]1[C@@H](CO)[C@@H]2Cn3c(ccc(-c4ccncc4)c3=O)[C@@H]2N1C)c1ccccc1	7.5[16.7 µM]	x	x	x	2.8	x	x
CCN(CC)C(=O)COc1ccc2oc(C)c(C(=O)OC(C)C)c2c1	29.1	2.6	-5.8	0.7	3.6	114.4*	-2.7%
Cc1cc(C)cc(NC(=S)N(CCCN2CCN(C)CC2)Cc2cccs2)c1	-4.5	8.1	13.9	0.7	-20.4	2.0	x
O=C(C[C@@H]1CC[C@@H]2[C@H](COC[C@H](O)CN2C(=O)Nc2ccc(Cl)cc2)O1)NCc1ccncn1	x	x	x	x	-14.6	x	x
O=C(Cc1cccnc1)N1CC(=O)N2[C@H](CO)[C@H](c3ccc(C#CC4CC4)cc3)[C@@H]2C1	x	x	x	x	11.9	x	x
O=C(C[C@H]1C[C@H]2c3cc(NC(=O)C4CCC4)ccc3O[C@H]2[C@H](CO)O1)NCCc1ccccc1	14.4[16.7 µM]	x	x	x	16.7	x	x
CNCc1ccccc1Sc1ccc(OC)c(OC)c1	x	1.7	-3.8	-4.0	x	56.2*	-5.4%
CCc1ccc(S(=O)(=O)Nc2c(C)n(C)n(-c3ccccc3)c2=O)cc1	8.0	-0.4	3.2	0.6	-12.7	1.7	x
Cn1ccnc1/C(=N\NC(=O)c1ccccc1)c1cccc([N+](=O)[O-])c1	9.6	6.5	3.9	8.0	-5.8	1.3	x
CN1CCCCc2c1nc1ccccc1c2N (tested in a mixture with another compound)	-107.2	-7.1	19.6	-0.7	x	82.9*	1.5%
SMILES	HIV Env fusion	EBV LMP1 NFkB	Shn3 inh set2	Glyco luc inh	PAX8 reporter	NSD2 HMT inh	AlphaScreen art
C[C@@H]1CCCCO[C@@H](CN(C)CC2CCCCC2)[C@H](C)CN([C@@H](C)CO)C(=O)c2cc(NC(=O)Nc3ccc(F)cc3)ccc2O1	18.5[16.7 µM]	x	x	x	24.3	x	x
O=C(O)CCCCNCc1ccccc1	-63.6	3.5	-9.3	1.6	x	x	x
COc1ccc(S(=O)(=O)N[C@H]2CC[C@@H](CC(=O)NCc3ccccc3F)O[C@H]2CO)cc1	1.3[16.7 µM]	x	x	x	-4.5	x	x
COc1ccc(/C=N/NC(=O)c2cc(O)c(O)c(O)c2)cc1Cn1cc([N+](=O)[O-])cn1	11.0	-16.4	-31.3	2.9	13.7	72.6*	8.63µM*
O=S(=O)(Nc1cc(Sc2cccc3cccnc23)c(O)c2ccccc12)c1ccccc1	x	x	x	x	105.2*	56.4*	-12.7%
CC(=O)Nc1ccc(S(=O)(=O)/N=C2/NC(=O)/C(=C\c3ccco3)S2)cc1	1.8	-4.8	-2.1	1.6	-9.8	54.7*	-7.3%
CCCNC(=O)N1C[C@H](O)COC[C@@H]2O[C@@H](CC(=O)N[C@H]3CCN(Cc4ccccc4)C3)CC[C@H]21	-13.6[16.7 µM]	x	x	x	-21.0	x	x
Cc1c(NC(=O)C(C)OC(=O)c2ccc([N+](=O)[O-])s2)c(=O)n(-c2ccccc2)n1C (stereo not drawn)	22.7	13.1	-20.2	4.3	-5.4	115.0*	-2.2%
C[C@@H]1CN([C@@H](C)CO)C(=O)Cc2cc(NS(=O)(=O)c3ccccc3)ccc2O[C@@H]1CN(C)Cc1ccc(Cl)c(Cl)c1	12.9[16.7 µM]	x	x	x	31.1	x	x
Fc1ccc(C2CCNCC2COc2ccc3c(c2)OCO3)cc1 (stereo not drawn)	-2.1	-9.0	8.8	1.3	-21.3	63.6*	-20.2%
COc1ccc2c3c([nH]c2c1)[C@@H](CO)N(C(=O)c1cccnc1)CC31CN(Cc2cccnc2)C1	-4.2[16.7 µM]	x	x	x	x	x	x
Nc1ccc(N=Nc2ccccc2O)c(N)c1	-90.6	x	-94.8	-5.8	-164.4	54.2*	-15.7%
COc1ccc(-c2cc3ccccc3oc2=O)cc1NC(=O)c1ccc(Br)o1	x	-9.5	-0.3	-4.5	x	-1.0	x
COc1ccc(S(=O)(=O)N(C)C[C@H]2OCCCC[C@@H](C)Oc3ccc(NC(=O)c4ccccc4)cc3C(=O)N([C@@H](C)CO)C[C@@H]2C)cc1	-18.7[16.7 µM]	x	x	x	4.6	x	x
O=C1C(=O)C(Cl)=C(Cl)C(Cl)=C1Cl	x	x	-40.9	1.3	x	90.6*	-11.9%
CC(C)c1cn(CC[C@H]2CC[C@@H](NC(=O)C3CCCCC3)[C@@H](CO)O2)nn1	6.1[16.7 µM]	x	x	x	x	x	x
Cc1ccc(NC(=O)CC2=NC(=O)C(CC(=O)Nc3ccccc3F)S2)cc1 (stereo not drawn)	-8.9	-35.6	x	1.9	1.0	71.5*	-0.2%
CCOCCCNC1=C(Cl)C(=O)c2ccccc2C1=O	2.9	-6.1	-12.0	9.3	24.6	81.0*	-14.2%
CN1C(=O)c2cc(NC(=O)c3cccs3)ccc2OC[C@H]2O[C@@H](CC(=O)NCC3CC3)CC[C@H]21	3.0[16.7 µM]	x	x	x	-15.0	x	x
COc1cc(/C=C2\SC(=S)N(Nc3ccccc3)C2=O)ccc1O	-322.4	5.8	-87.5	5.5	-171.8	20.8	x
